In PubChem BioAssay AID1963322 (National Center for Advancing Translational Sciences (NCATS), 2024):
Inconclusive results are not listed. Unmarked numbers belong to inactive results. Calls of active or inactive are those of the source. Calls follow the shape of the full dose curve.

What follows are compounds tested against cAMP-dependent protein kinase catalytic subunit alpha (Homo sapiens) (UniProt P17612) (assay: Protein Kinase A (PKA-HiBiT) SDR gain of signal screen). Conditions: PKA-HiBiT structural dynamics response (SDR), luminescence gain of signal; series mostly up to 32.9 µM; activity change, positive = signal gain: at the top concentration.
Method in brief: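 PKA-N-HiBiT enzyme at 10 nM final was preincubated with compounds for 30 min at room temperature, protected from light. Nano-Glo HiBiT reagent was then added for 10 min, and luminescence was read by CCD imager. H-89 served as positive control.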

| Compound | Potency | activity change, positive = signal gain |
| --- | --- | --- |
| c1cc(-c2cc(C3CCNCC3)[nH]n2)ccn1 | 3.62 µM (active) | – |
| Cc1[nH]nc2ncc(C(=O)N3CCC[C@H]3c3ccc(Cl)cc3)cc12 | 12.4 µM (active) | – |
| CN1CCN(C2CCC(n3cc(-c4ccc(Oc5ccccc5)cc4)c4c(N)ncnc43)CC2)CC1 (stereo not given) | – | -10.5% |
| Cc1cc(-c2cc(O)ccc2Cl)cc2nnc(Nc3ccc(OCCN4CCCC4)cc3)nc12 | – | -11.2% |
| CC(C)(NS(=O)(=O)c1ccc2c(Cl)cnc(N=C(N)N)c2c1)C(=O)O | – | 8.27% |
| Cc1cc(NC(=O)c2ccc(C)c(Nc3nccc(-c4cccnc4)n3)c2)cc(-n2cnc(C)c2)c1 | – | -7.69% |
| C=CC(=O)N1CCC[C@@H](n2nc(-c3cccc(C(=O)Nc4ccc(C(C)C)c(C)c4)c3)c3c(N)ncnc32)C1 | – | 3.4% |
| CCCS(=O)(=O)Nc1ccc(F)c(C(=O)c2c[nH]c3ncc(Cl)cc23)c1F | – | 6.54% |
| Cc1cc(F)ccc1-c1nc(NCCN=C(N)NC#N)nc2c1ccc(=O)n2-c1c(F)cccc1F | – | 4.31% |
| COc1ccccc1-c1c[nH]c2ncc(-c3cncc(C(=O)N(C)C)c3)cc12 | – | 14.2% |
| CCCCNc1ncc2c(-c3ccc(S(=O)(=O)N4CCOCC4)cc3)nn(C3CCC(O)CC3)c2n1 (stereo not given) | – | 15.8% |
| Cc1ccc(NC(=O)N2CCN(c3nc(N)nc4sc(-c5cccnc5)nc34)CC2)cc1 | – | 4.4% |
| CCN1/C(=C\C(C)=O)Sc2ccc(OC)cc21 | – | 8.08% |
| CCN1C(=O)CNc2ncc(-c3ccc(-c4ncn[nH]4)nc3C)nc21 | – | -1.23% |
| CC(C)CCN1c2nc(Nc3cc(F)c(O)c(F)c3)ncc2N(C)C(=O)C1C (stereo not given) | – | -13.2% |
| CC[C@@](C)(Nc1ccnc(-c2c[nH]c3ncccc23)n1)C(=O)NCC(F)(F)F | 12 µM (active) | – |
| O=C1CCC(N2C(=O)c3ccccc3C2=O)C(=O)N1 (stereo not given) | – | -9.83% |
| O=C(NOCC(O)CO)c1cc(Br)c(F)c(F)c1Nc1ccc(I)cc1F (stereo not given) | – | -34.9% |

| Compound | Potency | activity change, positive = signal gain |
| --- | --- | --- |
| CCn1nc(C2CCN(C(=O)CCO)CC2)nc1-c1cnc(N)c(-c2nnc(C(C)(C)C)o2)n1 | – | 7.07% |
| COc1cc2ncnc(Nc3ccc(F)c(Cl)c3)c2cc1OCCCN1CCOCC1 | – | 10% |
| CC1(C)OCCn2c1nc1c(N3CCOCC3)nc(-c3cnc(N)nc3)nc12 | – | 4.3% |
| Cc1c(Cl)cccc1S(=O)(=O)Nc1nc(NCCc2ccccc2)nc2c1CN(Cc1ccccc1)CC2 | – | -13.3% |
| CCN1CCN(Cc2ccc(NC(=O)c3ccc(C)c(NC(=O)c4cncc(-c5cccs5)c4)c3)cc2C(F)(F)F)CC1 | – | 16.5% |
| Cc1ccccc1-n1c([C@H](C)Nc2nc(N)nc3nc[nH]c23)nc2cccc(C)c2c1=O | – | 5.87% |
| O=C(Nc1cc(C(F)(F)F)ccc1N1CCCCC1)c1ccncc1 | – | 3.42% |
| Cc1cn(-c2cc(F)cc(NC(=O)c3ccc(C)c(Nc4nccc(-c5cccnc5)n4)c3)c2)cn1 | – | -14.2% |
| COc1cc(N2CCOCC2)ccc1Nc1ncc(Cl)c(Nc2ccccc2NS(C)(=O)=O)n1 | 1.34 µM (active) | – |
| COc1cc2c(N3CCN(C(=O)Nc4ccc(OC(C)C)cc4)CC3)ncnc2cc1OCCCN1CCCCC1 | – | 7.07% |
| Cc1cc(C)c(/C=C2\C(=O)Nc3ccccc32)[nH]1 | – | -43.1% |
| COc1cc2c(Oc3ccc4[nH]c(C)cc4c3F)ncnc2cc1OCCCN1CCCC1 | – | 5.25% |
| Oc1ccc(-c2ccc(-c3cc(Nc4cccc(CNC5CC5)c4)n[nH]3)cc2)c(O)c1 | 10.7 µM (active) | – |
| CN1CCN(CCOc2cc(OC3CCOCC3)c3c(Nc4c(Cl)ccc5c4OCO5)ncnc3c2)CC1 | – | 5.07% |
| C=CC(=O)Nc1cccc(Oc2nc(Nc3ccc(N4CCN(C)CC4)cc3OC)ncc2Cl)c1 | – | 2.43% |
| CSc1cccc(Nc2ncc3cc(-c4c(Cl)cccc4Cl)c(=O)n(C)c3n2)c1 | – | -1.1% |
| CC(C)(C)n1nc(-c2cccc3ccccc23)c2c(N)ncnc21 | – | 9.35% |
